Experimental findings from PubChem BioAssay (NCATS) are described below.

Records with an inconclusive call do not appear. Active and inactive are the calls of the source. Calls come from the whole dose curve; as a rule, active = well fitted inhibition curve with a large enough effect; inconclusive = small, poorly fitted or top-dose-only effect; inactive = flat fitted curve, though single readings scatter.

Chain of Calcium and integrin-binding protein 1 (Homo sapiens) (Q99828 whole entry, looked up): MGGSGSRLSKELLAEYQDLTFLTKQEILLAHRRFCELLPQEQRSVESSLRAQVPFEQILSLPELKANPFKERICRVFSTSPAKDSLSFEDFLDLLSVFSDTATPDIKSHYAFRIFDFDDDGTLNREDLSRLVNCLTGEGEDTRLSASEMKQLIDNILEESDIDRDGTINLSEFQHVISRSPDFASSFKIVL

The experiment has as its target Calcium and integrin-binding protein 1 (Homo sapiens) (UniProt Q99828). Briefly: Primary qHTS for Identification of Calcium Integrin Binding Protein 1 (CIB1) Competitor (AID 1508620).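 Note: GST tagged CIB1 binding a fluorescein labelled alphaIIb integrin peptide tracer; top concentration of the series differs between compounds.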 The settings on record: CIB1-GST / FITC-alphaIIb peptide fluorescence polarization; series mostly up to 114 µM. Put shortly:
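Fluorescence polarization competition: CIB1-GST (1 uM final) preincubated with compound 15 min at room temperature, then FITC-labeled alphaIIb peptide (100 nM final) added for another 15 min. Polarization read at Ex 480/Em 540.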
Regarding `CCOc1ccc(CCNC(=O)c2cc3ccncc3n2Cc2cccc(C)c2)cc1OCC`, the outcome was inactive.
On to `Cc1ccccc1C(=O)N1CCc2cc(N3CCC(NC(=O)Cc4ccccc4)C3)ccc21` (centres undefined), for which the result was inactive.
Regarding `O=S(=O)(Nc1cccc2ccncc12)c1ccc(NCc2cccc(Cl)c2O)cc1`, the result was inactive.
On to `CCOc1ccc(CCNC(=O)c2ccc(Oc3ccccc3)cc2)cc1OCC`, for which the result was inactive.
For `CCc1nn2c(=O)cc(N3CCN(C)CC3)nc2s1` the value was “inactive”.
For `S=P(c1ccccc1)(c1ccccc1)c1cnc2ccccn12` the value was “inactive”.
The value for `Cc1cc(C)c(OP(=O)(OCc2c(-c3ccccc3)no[n+]2[O-])Oc2c(C)cc(C)cc2C)c(C)c1` was “inactive”; that for `Cc1[nH]c2ccccc2c1P(=S)(c1ccccc1)c1ccccc1` was “inactive”; that for `O=C(Nc1ncc(Cc2ccc(C(F)(F)F)cc2)s1)c1cnc(-c2ccccc2)o1` was “inactive”.
